Assay [1] can be described thus: anti-His antibody binders, primary screen, artefact control for SMM control protein annotation, biochemical, small-molecule microarray, 635 nm fluorescence (AID 1128).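 Further: score merges feature fluorescence with signal-to-noise for each printed compound spot.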 The note with it: anti-His Alexa647 antibody binding, higher = more signal.
Assay [2] has as its system Human papillomavirus type 1a E7 protein (residues 1-88). Put plainly: HPV1a E7 small-molecule binders, primary screen, biochemical, small-molecule microarray, residues 1-88, 635 nm (AID 1129). The conditions noted are these: small-molecule microarray binding, fluorescence 635 nm; higher = more signal.
Assay [3] concerns the target Focal adhesion kinase 1 (Homo sapiens) (UniProt Q05397). Put plainly: small-molecule microarray binders of FAK, primary screen, biochemical, 635/667 nm fluorescence, BSA, DTT (AID 1130).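 Further: composite of spot emission at 667 nm and signal to noise over triplicate slides.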 The conditions noted are these: PTK2 binding, 635 nm fluorescence, higher = more signal.
The test system of assay [4] is Fibrinogen (Alexa647-labelled). In words: fibrinogen binders on compound microarrays, profiling panel, artefact control for SMM control-protein annotation, biochemical, small-molecule microarray, 635/667 nm fluorescence (AID 1131).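 Further: z-score merges 667 nm fluorescence with per-spot signal-to-noise over triplicate slides.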 The note with it: fibrinogen-A647 binding fluorescence, higher = more signal.
The target of assay [5] is Follistatin (Homo sapiens) (UniProt P19883). Put plainly: follistatin binders on small-molecule microarrays, primary screen, biochemical, small-molecule microarray, 635/667 nm fluorescence (AID 1132). The conditions noted are these: FST binding, 635 nm fluorescence, higher = more signal.
For assay [6], the target named is Fibroblast growth factor 2 (Homo sapiens) (UniProt P09038). Put plainly: FGF2 binders on small-molecule microarrays, primary screen, biochemical, small-molecule microarray, 635/667 nm fluorescence (AID 1133). The note with it: small-molecule microarray binding, FGF2, fluorescence 635/667; higher = more signal.
Assay [7] in a line: mitochondrial membrane potential change in A549 cells, profiling panel, cell-based, JC-1 fluorescence, basal, 24 h, 100 nL (AID 1138).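 Further: A549 lung adenocarcinoma cells under basal conditions with no added stimulus; test concentration not given here.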 The note with it: higher = more signal.
The test system of assay [8] is Lefty1. Put plainly: Lefty1 binders on small-molecule microarrays, primary screen, biochemical, small-molecule microarray, 635/667 nm fluorescence (AID 1139). The note with it: small-molecule microarray binding, fluorescence 635/667; higher = more signal.
Assay [9] has as its system wheat germ agglutinin (Triticum aestivum), Alexa647-labelled. Put plainly: wheat germ agglutinin binders on compound microarrays, profiling panel, artefact control for SMM control-protein annotation, biochemical, small-molecule microarray, 635/667 nm fluorescence (AID 1140).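 Further: score merges 667 nm feature emission with signal to noise over triplicate slides.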 The note with it: WGA-A647 binding, 635 nm fluorescence, higher = more signal.
For assay [10], the target named is Luciferin 4-monooxygenase (Photinus pyralis) (UniProt P08659). In words: firefly luciferase enzyme inhibitors, primary screen, biochemical, luminescence, purified enzyme, 2006 set (AID 1141).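 Further: cell-free assay with purified firefly luciferase at 100 ng per well in PBS; test concentration not given here.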 The conditions noted are these: SteadyGlo luminescence, 30 min, higher = more signal, called active from +8 up or from −8 down.

Calls of active or inactive are those of the source.

Luciferin 4-monooxygenase (Photinus pyralis), sequence (P08659 whole entry, looked up): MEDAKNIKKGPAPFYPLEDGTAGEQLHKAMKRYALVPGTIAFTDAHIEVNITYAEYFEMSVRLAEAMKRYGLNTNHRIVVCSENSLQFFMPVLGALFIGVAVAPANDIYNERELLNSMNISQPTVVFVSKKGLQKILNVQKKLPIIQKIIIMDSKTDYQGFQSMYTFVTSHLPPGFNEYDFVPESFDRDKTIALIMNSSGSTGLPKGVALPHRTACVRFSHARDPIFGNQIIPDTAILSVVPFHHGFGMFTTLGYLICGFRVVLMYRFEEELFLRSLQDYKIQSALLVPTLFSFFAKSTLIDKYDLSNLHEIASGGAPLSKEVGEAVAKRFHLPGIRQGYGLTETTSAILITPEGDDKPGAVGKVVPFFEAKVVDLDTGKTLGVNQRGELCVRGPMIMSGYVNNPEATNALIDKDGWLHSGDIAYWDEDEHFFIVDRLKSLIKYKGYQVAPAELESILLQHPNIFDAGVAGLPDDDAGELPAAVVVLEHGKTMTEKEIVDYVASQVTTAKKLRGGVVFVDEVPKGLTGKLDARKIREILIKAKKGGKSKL
Follistatin (Homo sapiens), sequence (P19883 whole entry, looked up): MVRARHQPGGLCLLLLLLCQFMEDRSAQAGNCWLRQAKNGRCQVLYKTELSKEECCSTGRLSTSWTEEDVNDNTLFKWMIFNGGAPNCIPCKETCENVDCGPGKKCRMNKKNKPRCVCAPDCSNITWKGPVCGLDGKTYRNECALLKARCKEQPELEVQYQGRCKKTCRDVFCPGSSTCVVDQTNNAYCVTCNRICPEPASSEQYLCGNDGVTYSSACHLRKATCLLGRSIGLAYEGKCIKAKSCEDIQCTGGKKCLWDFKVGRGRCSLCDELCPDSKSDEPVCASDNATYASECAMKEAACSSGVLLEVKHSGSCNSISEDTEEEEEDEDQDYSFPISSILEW
Fibroblast growth factor 2 (Homo sapiens), sequence (P09038 whole entry, looked up): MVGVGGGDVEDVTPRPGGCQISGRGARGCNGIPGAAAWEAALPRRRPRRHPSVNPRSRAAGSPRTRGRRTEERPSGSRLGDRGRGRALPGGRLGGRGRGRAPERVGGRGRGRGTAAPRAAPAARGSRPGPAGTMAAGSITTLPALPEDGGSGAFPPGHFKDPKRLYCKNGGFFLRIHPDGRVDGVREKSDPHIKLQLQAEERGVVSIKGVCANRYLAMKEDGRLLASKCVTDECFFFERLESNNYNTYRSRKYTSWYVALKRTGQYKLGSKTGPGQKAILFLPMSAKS
Focal adhesion kinase 1 (Homo sapiens), sequence (Q05397 whole entry, looked up): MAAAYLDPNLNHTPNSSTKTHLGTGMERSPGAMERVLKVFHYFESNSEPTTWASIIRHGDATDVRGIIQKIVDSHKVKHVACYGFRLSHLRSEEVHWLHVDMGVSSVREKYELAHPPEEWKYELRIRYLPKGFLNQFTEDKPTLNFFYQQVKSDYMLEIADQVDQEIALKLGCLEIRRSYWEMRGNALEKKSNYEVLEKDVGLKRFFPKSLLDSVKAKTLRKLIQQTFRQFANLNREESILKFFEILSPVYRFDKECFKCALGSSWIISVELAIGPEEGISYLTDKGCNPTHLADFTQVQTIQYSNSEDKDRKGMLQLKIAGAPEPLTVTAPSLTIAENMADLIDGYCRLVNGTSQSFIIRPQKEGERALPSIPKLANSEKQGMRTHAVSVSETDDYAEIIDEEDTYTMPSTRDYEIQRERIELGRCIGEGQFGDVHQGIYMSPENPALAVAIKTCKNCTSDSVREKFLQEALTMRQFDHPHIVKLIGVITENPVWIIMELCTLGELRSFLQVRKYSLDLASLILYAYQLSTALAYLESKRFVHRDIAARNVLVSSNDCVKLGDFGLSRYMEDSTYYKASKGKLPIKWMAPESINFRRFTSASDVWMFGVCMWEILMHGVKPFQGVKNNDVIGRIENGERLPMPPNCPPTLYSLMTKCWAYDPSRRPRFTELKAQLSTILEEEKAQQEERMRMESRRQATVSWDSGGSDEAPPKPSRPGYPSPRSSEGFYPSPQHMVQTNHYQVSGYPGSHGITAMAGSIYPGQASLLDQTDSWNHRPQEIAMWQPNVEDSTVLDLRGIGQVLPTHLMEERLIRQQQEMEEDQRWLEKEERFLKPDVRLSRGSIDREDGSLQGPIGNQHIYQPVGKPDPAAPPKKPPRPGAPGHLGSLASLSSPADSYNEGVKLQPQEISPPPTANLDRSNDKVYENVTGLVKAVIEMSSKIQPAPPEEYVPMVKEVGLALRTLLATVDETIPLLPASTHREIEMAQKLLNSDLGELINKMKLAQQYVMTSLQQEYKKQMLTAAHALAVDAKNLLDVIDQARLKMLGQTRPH

`COc1cc(C(O)C2C=CC3C(=O)NC(=O)C3N2Nc2ccc(Cl)cc2Cl)cc(OC)c1OC` (stereo not given): the composite z-score in [1] is 1.32; in assay [2], 1.24; in assay [3], 0.105; in [4], 0.866; in [5], 1.14; in [6], -0.0812. Also, the composite z-score was determined as 0.286 in [8] and 0.871 in [9]. In addition, the z-score is 0.275 in assay [7] and -0.0332 (inactive) in assay [10].
On to `C=C(C(=O)CC[C@H](OC(=O)c1cccnc1)c1ccc(OCCO)cc1)C(C)C`, for which the composite z-score came to 0.423 in assay [1]; 0.54 in assay [2]; 0.091 in assay [3]; 0.917 in [4]; 1.05 in assay [5]; 0.859 in [6]. Besides, the results for the composite z-score in [8] and in [9] were 1.31 and -0.052, respectively. Also, the z-score in [7] was 0.531; in [10], -2.26 (inactive).
Turning to `CC1(C)[C@@H]2CC(C(O)C3C=CC4C(=O)N(c5ccccc5)C(=O)C4N3Nc3ccccc3F)=C[C@@H]1C2` (stereo not given in full), the composite z-score in assay [1] came out at 1.41; in assay [2], 1.2; in [3], 0.218; in assay [4], 0.938; in assay [5] it was 0.876; in [6], 1.26. For the same molecule, the composite z-score in [8] worked out at 0.655; in assay [9] it was 0.392. Moreover, the z-score in [7] was -0.136; in assay [10], 0.905 (inactive).
Turning to `COCCOC(=O)N1C(=O)[C@@]2(c3cc(C#CCCO)ccc31)[C@H](C(=O)NC[C@H](O)c1ccccc1)[C@H]1C(=O)O[C@H](c3ccccc3)[C@H](c3ccccc3)N1[C@@H]2c1ccccc1OCCO`, the composite z-score is -0.338 in assay [1]; 1.23 in assay [2]; 1.07 in [3]; 0.59 in [4]; 1.28 in assay [5]; 1.42 in assay [6]. Also, the composite z-score is 1.35 in assay [8] and 1.07 in [9]. The z-score is 0.358 in assay [7] and -1.02 (inactive) in assay [10].
For the molecule `CC(C)=CCCC(C)=CC(O)C1C=CC2C(=O)N(c3ccccc3)C(=O)C2N1Nc1ccc([N+](=O)[O-])cc1` (stereo not given), the composite z-score is 0.987 in [1]; 1.22 in assay [2]; 0.954 in assay [3]; 1.02 in assay [4]; 1.03 in assay [5]; -0.151 in assay [6]. Further, the figures for the composite z-score in assay [8] and in [9] were 0.253 and 0.969, respectively. Besides, the z-score in assay [7] was -0.78; in assay [10], 0.453 (inactive).
In the case of `CC(C)c1ccc(NN2C(C(O)c3ccccn3)C=CC3C(=O)N(c4ccccc4)C(=O)C32)cc1` (stereo not given), the composite z-score in assay [1] was determined as 0.75; in [2] it was 1.28; in [3] it was 0.405; in assay [4] it was 0.947; in [5], 1.28; in [6] it was 1.48. The composite z-score in [8] amounted to 1.18; in assay [9], 0.976. Further, the z-score in [7] was 1.14; in assay [10], -1.5 (inactive).
As to `O=C1O[C@H](c2ccccc2)[C@H](c2ccccc2)N2[C@H]1[C@@H](C(=O)N1CCCCCCC1)[C@]1(C(=O)Nc3ccc(C#CCCO)cc31)[C@H]2c1ccc(OCCO)cc1`, the composite z-score in [1] worked out at 2.99; in [2], 1.36; in [3], 5.23; in assay [4] it was 0.97; in [5], 1.52; in assay [6], 1.27. For the same molecule, the figures for the composite z-score in [8] and in assay [9] were 1.92 and 1.64, respectively. Also, the values for the z-score in assay [7] and in assay [10] were -0.421 and -0.264 (inactive), respectively.
On to `CCCCCCC#C[Si](O[C@H](c1ccccc1)c1cn(Cc2cccc(Cl)c2)nn1)(C(C)C)C(C)C`, for which the composite z-score in assay [1] is 1.16; in assay [2], 0.696; in [3], 0.035; in assay [4], 0.201; in assay [5], 0.363; in assay [6], 0.142. The composite z-score is 0.234 in assay [8] and 0.403 in assay [9]. Moreover, the figures for the z-score in assay [7] and in assay [10] were 1.4 and 0.163 (inactive), respectively.
Turning to `COC(=O)c1ccc(OC)c(/C=C\CC(CCc2ccccc2)OC(C)=O)c1` (stereo not given), the composite z-score in assay [1] is -0.281; in assay [2], -0.133; in assay [3], 0.377; in assay [4], -0.177; in assay [5], 0.457; in [6], -0.293. In addition, the composite z-score came out at 0.222 in [8] and 0.476 in assay [9]. The z-score is 0.293 in [7] and -0.558 (inactive) in assay [10].
Consider `O=C(C=C(CC(O)c1cccc(Cl)c1)OCCF)OCCF` (stereo not given), for which the composite z-score was -0.144 in [1]; -1.59 in [2]; -0.401 in assay [3]; -1.35 in assay [4]; -0.885 in assay [5]; -0.576 in assay [6]. The results for the composite z-score in assay [8] and in [9] were -0.94 and -0.442, respectively. In addition, the z-score in assay [7] is 0.0691; in assay [10], 0.364 (inactive).
Consider `COC(=O)[C@@]1(Cc2ccccc2)[C@H]2c3cc(C(=O)N(C)C)n(Cc4ccccn4)c3C[C@H]2CN1C(=O)c1ccccc1`, for which the composite z-score was 1.54 in assay [1]; 0.827 in assay [2]; 1.56 in [3]; 1.04 in [4]; -0.226 in assay [5]; -0.389 in assay [6]. Further, the values for the composite z-score in [8] and in assay [9] were -0.225 and 0.88, respectively. The z-score is -0.128 in assay [7] and 1.56 (inactive) in [10].
Turning to `COCCOC(=O)N1C(=O)[C@@]2(c3cc(C#CCNC(N)=O)ccc31)[C@H](C(=O)N1CCCCCCC1)[C@H]1C(=O)O[C@H](c3ccccc3)[C@H](c3ccccc3)N1[C@@H]2c1ccc(OCCO)cc1`, the composite z-score in assay [1] is -0.456; in assay [2], 0.492; in assay [3] it was 0.423; in [4], 0.577; in assay [5], 1.15; in assay [6] it was 0.126. Further, the composite z-score came out at 0.577 in [8] and 0.534 in assay [9]. For the same molecule, the z-score is -1.6 in assay [7] and -1.19 (inactive) in [10].
With `COC(=O)[C@@]1(Cc2ccc(OC)cc2)[C@H]2c3cc(C(=O)N(C)C)n(Cc4cc(C)n(C)n4)c3C[C@H]2CN1C(=O)c1ccccc1`, the composite z-score was 1.08 in [1]; 1.29 in [2]; 0.405 in assay [3]; -0.842 in assay [4]; -0.396 in [5]; -0.233 in assay [6]. Moreover, the composite z-score was -0.0189 in assay [8] and 0.262 in [9]. For the same molecule, the z-score in [7] is -1.14; in [10] it was 1.01 (inactive).
Regarding `COCCCNC(=O)[C@@]1(Cc2ccccc2I)c2ccccc2C(=O)N(Cc2ccccc2Cl)[C@H]1c1ccc(CO)cc1`, the composite z-score was 1.25 in assay [1]; 0.494 in assay [2]; 0.692 in [3]; 0.912 in assay [4]; 0.583 in assay [5]; -0.125 in assay [6]. Besides, the values for the composite z-score in assay [8] and in assay [9] were 0.246 and 0.897, respectively. The figures for the z-score in assay [7] and in [10] were 0.723 and 1.29 (inactive), respectively.
In the case of `C[C@@]1([C@@H](NC(=O)c2cccs2)c2ccc(-c3ccccc3)cc2)C[C@H]1C1CCCCC1`, the composite z-score in [1] was -1.16; in [2], -0.678; in assay [3], 0.429; in [4], -1.76; in [5], -0.27; in assay [6] it was -1.48. Further, the results for the composite z-score in assay [8] and in assay [9] were -0.507 and -1.45, respectively. Also, the z-score was -0.255 in assay [7] and 1.44 (inactive) in assay [10].
For `COCCOC(=O)N1C(=O)[C@@]2(c3cc(C#CCNC(N)=O)ccc31)[C@H](c1ccc(OCCO)cc1)N1[C@H](c3ccccc3)[C@H](c3ccccc3)OC(=O)[C@H]1[C@@H]2C(=O)N1CCN(c2ncccn2)CC1`, the composite z-score in [1] worked out at 0.122; in assay [2], 1.09; in [3] it was 1.58; in assay [4], 0.72; in assay [5], 1.41; in [6] it was 1.24. Also, the values for the composite z-score in assay [8] and in assay [9] were 0.411 and 0.447, respectively. In addition, the z-score in assay [7] was -1.57; in assay [10], -1.23 (inactive).

The values are drawn from PubChem BioAssay.
